# HT1080-NT tox = kills 2HG-producing HT-1080-NT fibrosarcoma cells | Potency, µM (top dose mostly 46.1 µM), inactives show at the top dose activity, negative = less viability, hits mostly cytotoxic | AID 686970 | HT-1080-NT fibrosarcoma viability, CellTiter-Glo ATP luminescence, 48 h | actives 1.6% (n = 360,000);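 also: NT is the 2HG producing partner of a matched IDH1 knockdown line; potency is read from the fitted curve at half-maximal effect; 0% = DMSO-treated cells and -100% = media-only wells without cells; nearly all actives have a fitted effect of over 55% in size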
#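 Viability of the 2HG-overproducing fibrosarcoma line after 48 hours of compound exposure at 37 degrees C was determined by luminescence with CellTiter-Glo, and concentration-effect curves were then fitted and categorized.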
# 12-LOX inh = blocks human arachidonate 12S-lipoxygenase | P18054 | purified 12hLO, xylenol orange hydroperoxide absorbance | Potency, µM (series often up to 108 µM), for inactives: at the top dose activity change, negative = inhibition, most hits filed as inhibitors | actives 1.1% (n = 580,000) | AID 1671190; also: potency is read from the fitted curve at half-maximal effect
# Target sequence (P18054 whole entry, looked up): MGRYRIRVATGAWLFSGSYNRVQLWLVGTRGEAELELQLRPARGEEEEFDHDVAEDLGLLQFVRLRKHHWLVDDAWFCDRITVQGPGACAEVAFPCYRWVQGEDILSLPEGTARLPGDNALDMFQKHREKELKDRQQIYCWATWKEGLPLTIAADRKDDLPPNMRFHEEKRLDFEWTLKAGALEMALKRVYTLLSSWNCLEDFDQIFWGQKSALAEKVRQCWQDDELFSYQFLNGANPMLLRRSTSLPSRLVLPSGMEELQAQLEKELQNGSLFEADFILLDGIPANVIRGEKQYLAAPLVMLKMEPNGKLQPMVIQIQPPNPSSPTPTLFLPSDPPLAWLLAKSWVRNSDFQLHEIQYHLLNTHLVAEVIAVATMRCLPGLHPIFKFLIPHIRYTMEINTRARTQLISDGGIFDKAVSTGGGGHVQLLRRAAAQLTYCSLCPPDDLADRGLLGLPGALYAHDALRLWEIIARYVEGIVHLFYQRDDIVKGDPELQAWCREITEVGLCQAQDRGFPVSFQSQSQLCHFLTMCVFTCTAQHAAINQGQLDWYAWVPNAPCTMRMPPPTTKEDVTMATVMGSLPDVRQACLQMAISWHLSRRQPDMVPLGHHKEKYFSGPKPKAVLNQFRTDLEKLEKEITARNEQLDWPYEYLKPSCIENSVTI
#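 Purified human 12hLO (150 nM final) in 25 mM Hepes, 0.01% Triton X-100, pH 7.0 was preincubated 15 min at room temperature with compound. Then 40 uM arachidonic acid was added, 30 min. Hydroperoxide was read by Fe-XO absorbance ratio 573/405 nm.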
# HT1080 IDH1KD tx = kills HT-1080 cells with IDH1 knockdown; HT-1080 IDH1 knockdown viability, ATP luminescence, 48 h; Potency, µM (top dose mostly 46.1 µM), without a hit: at the highest dose activity, negative = toxicity, usual class: cytotoxic; AID 686971; actives 2% (n = 360,000);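 also: potency is read from the fitted curve at half-maximal effect; 0% = DMSO wells and -100% = cell-free medium wells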
#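 IDH1KD HT-1080 cells, 750/well, RPMI + 5% FBS; compound pinned after 2 h settling; 48 h, 37 °C; CellTiter-Glo luminescence; % activity normalised to DMSO and no-cell wells; curves fitted, classed by r2 and efficacy.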
# DT40 TDP1 no CPT = qHTS for Inhibitors of human tyrosyl-DNA phosphodiesterase 1 (TDP1): qHTS in cells in absence of CPT | DT40 Tdp1-/- hTDP1 cells, no CPT, ATP luminescence, 48 h | Potency, µM (highest dose often 46.2 µM), without a hit: top-dose activity change, negative = growth inhibition, most hits filed as inhibitors | actives 15% (n = 420,000); also: potency is read from the fitted curve at half-maximal effect; nearly all actives have a fitted effect of over 55% in size
#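 Growth kinetics read by CellTiter-Glo luminescence after ≥48 hr at 37 °C. Cells: DT40 Tdp1-/- stably carrying human TDP1, 400 per well, compound exposure in the absence of CPT (DMSO vehicle).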
# DT40 TDP1 CPT = DT40-hTDP1 cell growth loss with CPT; actives 12% (n = 420,000); chicken DT40 Tdp1-/-;hTDP1 cells + 20 nM CPT, ATP luminescence, 48 h; Potency, µM (doses to about 46.2 µM), without a hit: top-dose activity change, negative = growth inhibition, hits mostly inhibitors; AID 686979; also: potency is read from the fitted curve at half-maximal effect; nearly all actives have a fitted effect of over 55% in size
#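 Chicken DT40 Tdp1-/- cells complemented with human TDP1, 400 cells/well, exposed to compounds plus 20 nM camptothecin for at least 48 h at 37 C; viability read as ATP content by CellTiter-Glo luminescence.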
# IL1B secr inh = blocks inflammasome-driven IL-1 beta release. THP-1 LPS/ATP IL-1B secretion, AlphaLISA, 16 h; stronger effect = lower value. activity change, % at 57.5 µM. actives 4.7% (n = 360,000); in the data active = activity change below about -50%; inconclusive = mostly about -30% to -49%
#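 Secreted IL-1B measured by AlphaLISA bead assay after 16 h compound exposure of THP-1 cells; compounds (final up to 57.5 uM) added 1 h before LPS (250 ng/mL) and ATP (1.25 mM) stimulation; lower signal means less secretion.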
# * = called active by the depositor; ? = inconclusive; . = no result given; [ ] = remark or other dose. This excerpt belongs to a sample that is enriched for hits. Unless noted, calls follow the shape of the dose curve; as a rule, active = well fitted curve in the direction sought with a large enough effect; inconclusive = small, poorly fitted or top-dose-only effect, or another doubt; inactive = no such curve, though single readings can be large; an effect the other way counts as inactive or inconclusive. Unless noted, % is scaled to controls: 0 for no effect and ±100 for the full control effect.
SMILES,HT1080-NT tox,12-LOX inh,HT1080 IDH1KD tx,DT40 TDP1 no CPT,DT40 TDP1 CPT,IL1B secr inh
CCN(CC)CCN(C(=O)c1ccc(Br)s1)c1nc2cc3c(cc2s1)OCCO3,14%,?,0%,?,-17%,-4
O=S(=O)(c1ccc(F)cc1)c1snnc1-c1ccccc1,6.5µM*,9%,?,2.9µM*,4.1µM*,-100*
CCn1c2ccccc2c2cc(N)ccc21,?,?,?,?,26µM*,-12
COc1cc2c(cc1OC)CN(CCC(C)c1ccc(Cl)cc1)CC2 (configuration not stated),-38%,?,15µM*,16µM*,15µM*,-21
COc1ccc(NC(=O)C2CCN(S(=O)(=O)c3c(C)noc3/C=C/c3cccs3)CC2)cc1Cl,.,-10%,.,?,?,.
CC(=O)Nc1ccc(NC(=O)c2ccc(COc3ccc(Cl)cc3Cl)o2)cc1,.,-11%,.,16µM*,16µM*,.
C/C(=N\NC(=O)C(=O)Nc1ccc(C)cc1)c1ccncc1,2%,2%,10%,9.2µM*,?,18
C=CCOc1ccccc1CNc1ccc2[nH]c(=O)[nH]c2c1,5%,1%,4%,21µM*,?,23
COc1ccc(S(=O)(=O)N2CCCC2CNC(=O)C(=O)NCc2ccccc2)cc1 (configuration not stated),-20%,15%,-12%,?,?,2
COc1ccc(-n2nc([N+](=O)[O-])c(=NCCc3ccc(C)cc3)n2O)cc1,5%,2%,-2%,?,?,-27
CCC(c1nnnn1-c1ccc2c(c1)OCCO2)N1CCN(c2ncccc2C(F)(F)F)CC1 (configuration not stated),-11%,1%,?,18µM*,?,-7
CC(=O)/C=C/n1c(=S)oc2ccccc21,5.2µM*,-3%,5.2µM*,0.65µM*,0.82µM*,-98*
CCCN1C(=O)C[C@H](S(=O)(=O)c2ccccc2)[C@H]1c1ccccc1,.,12%,.,.,.,.
COc1cccc(SC(C)C(=O)c2ccc3c(c2)NC(=O)CO3)c1 (configuration not stated),.,-15%,.,.,.,.
COC(=O)[C@H](Cc1c[nH]c2ccccc12)NCc1cccc(B(O)O)c1,-2%,?,3%,-2%,24%,-66*
CC(=O)c1c(O)cc(O)c(C(C)=O)c1O,13µM*,.,18µM*,?,21µM*,39
COCC(C)n1c(C)cc(C(=O)COC(=O)CCc2nc3ccccc3c(=O)[nH]2)c1C (configuration not stated),-12%,-1%,-6%,-22%,6%,-18
CCC(CC)C(=O)Nc1cccc(-c2nc3ccccc3o2)c1,?,-8%,15%[9.24 µM],16µM*,?,-23
O=C(Nc1ccc(N2CCN(c3ncccc3C(F)(F)F)CC2)nc1)c1cccs1,18µM*,-5%,21µM*,21µM*,18µM*,-101*
COc1ccc(-c2ccnc(SCC(=O)c3ccc(Br)cc3)n2)cc1,13%,5%,12%,?,?,-2
Cc1ccc(C)c(N2CCN(Cc3csc(C)c3)CC2)c1,.,-15%,.,23µM*,?,.
CC12CCC(=O)N1C(C(=O)NNC(=O)c1ccccc1)CS2 (configuration not stated),8%,-8%,-7%,1%,1%,4
O=C(NCCC1=CCCCC1)C1CCC(CNc2nc(=S)[nH]c3ccccc23)CC1 (configuration not stated),-2%,-3%,-9%,16µM*,?,-27
CCCn1nc(C(=O)OCC(=O)Nc2ccc3c(c2)OCO3)c2ccccc2c1=O,.,-3%,.,.,.,.
Cc1cccc(NC(=O)N2C[C@@H](F)C[C@H]2C(=O)N2CCCCC2)c1C,.,6%,.,.,.,.
SMILES,HT1080-NT tox,12-LOX inh,HT1080 IDH1KD tx,DT40 TDP1 no CPT,DT40 TDP1 CPT,IL1B secr inh
O=C1CC2(CCN(C(=O)c3ccccn3)CC2)Oc2ccccc2N1,.,1%[6.33 µM],.,.,.,.
CC(=O)c1cccc(NC(=O)C2CCN(S(=O)(=O)c3ccc4c(c3)CCCN4C(C)=O)CC2)c1,.,0%,.,?,?,.
COc1ccc(NC(=O)Cc2ccc3c(c2)OCCCO3)cn1,.,-22%,.,.,.,.
COC(=O)c1ccc(CNc2ccc(C(C)=O)cc2)cc1,0%,5%,-7%,15µM*,?,0
CCOc1cccc(CNn2cnnc2)c1OCc1ccccc1Cl,0%,-7%,3%,-29%,-18%,-7
Cc1nc(Nc2nc3ccccc3o2)nc(C)c1C,-26%,-1%,-30%,-69%,-20%,?
CCc1noc(-c2nc(-c3ccc(OC)cc3OC)no2)n1,.,0%,.,.,.,.
Cc1ccc2[nH]cc(CCNC(=O)c3cccc(F)c3)c2c1,.,-5%,.,.,.,.
O=C(Cc1ccccc1)NNc1ccc2ccccc2c1,?,-12%,3.7µM*,-30%,-9%,17
Cc1noc(C)c1COC(=O)CCCNC(=O)c1ccc(Cl)cc1,-1%,0%,-9%,?,6%,10
CCn1c(SCC(=O)Nc2ccc3c(c2)OCO3)nc2cc(C)[nH]c2c1=O,.,47%,.,.,.,.
c1cnc2nc([C@H]3CCN(C4CCCCC4)C3)[nH]c2c1,.,71%[176 µM],.,.,.,.
CC#CCN1c2ccccc2[C@]23C[C@@H](C(=O)OC)N(C(=O)c4ccc(Br)cc4)C2=NC(C(=O)OC)=C(C(=O)OC)[C@H]13,-14%,.,-9%,18µM*,21µM*,-6
CCCCn1nnnc1C(c1ccccc1)N1CCN(CCN2CCOCC2)CC1 (configuration not stated),-10%,?,10%,-14%,2%,42
Cc1ccccc1Nc1nc(N)nc(CSc2nc3ccccc3c(=O)n2C)n1,-17%,0%,-29%,8.2µM*,9.2µM*,-53*
Cc1cccc(NC(=O)C2c3ccccc3Oc3ccccc32)n1,-24%,-19%,-31%,?,15µM*,-11
COc1ccc2[nH]c(C)c(CCN(Cc3cccs3)C(=S)Nc3ccc(F)cc3)c2c1,-9%,.,-2%,?,?,-28

# Source: PubChem BioAssay
